Laboratory results: PubChem BioAssay AID651551 (Sanford-Burnham Center for Chemical Genomics, 2012)

Target: PEG-3 (UniProt Q6IN02)
Assay: GAPDH versus PEG-3 reporter suppression – cell-based, luminescence, counter-screen for PEG-3 promoter inhibitor project, SAR follow-up (AID 651551)
Conditions: HeLa PEG-Prom / GAPDH luciferase reporter, 6 or 24 h, run 1, 6 h; at 99 µM (top of the series)

First: Cc1cc(NC(=O)c2ccccc2C)n(-c2nc3ccccc3[nH]2)n1
Second: Cc1cc(NC(=O)c2ccccc2)n(-c2nc3ccccc3n2C)n1
The inhibition % (higher = more inhibition) of the first is lower: 32.8% for the first, 48.1% for the second.

First: CCn1nc(C(=O)Nc2nc(-c3ccccn3)cs2)c2ccccc2c1=O
Second: CCCn1nc(C(=O)Nc2nc3ccccc3s2)c2ccccc2c1=O
The inhibition % (higher = more inhibition) of the first is lower: 26.9% for the first, 38.9% for the second.

Compared with `COc1ccc(Cl)cc1Nc1nc(-c2sc(NC(=O)c3ccccc3)nc2C)cs1`, `Cc1nc(NC(=O)c2ccccc2)sc1-c1csc(Nc2cccc(Cl)c2C)n1` is lower in inhibition % (higher = more inhibition): 49.3% for the first, 37.4% for the second.

Going from `CCn1cc(C(=O)NCc2ccco2)c(=O)c2cc(S(=O)(=O)N3CCCC3)ccc21` to `Cc1ccc(Cl)cc1Nc1nc(-c2sc(NC(=O)c3ccco3)nc2C)cs1`, the inhibition % (higher = more inhibition) rises from 19.5% to 57.5%.

Compared with `COCCCNC(=O)c1ccc(Cn2c(=O)c3ccccc3n(Cc3ccccc3C#N)c2=O)cc1`, `COc1ccc(-n2nc(C(=O)NCC(=O)Nc3cccc(OC)c3)c3ccccc3c2=O)cc1` is lower in inhibition % (higher = more inhibition): 43.4% for the first, -7.42% for the second.

First: Cc1nc(NC(=O)c2ccccc2)sc1-c1csc(Nc2ccccc2Cl)n1
Second: Cc1nc(NC(=O)c2ccccc2)sc1-c1csc(Nc2ccccc2)n1
The inhibition % (higher = more inhibition) of the first is lower: -1.45% for the first, 23.9% for the second.

Compared with `O=C(Nc1nc2ccccc2s1)c1nn(-c2ccccc2)c(=O)c2ccccc12`, `O=C(Nc1nc(-c2ccccc2)cs1)c1nn(-c2ccccc2)c(=O)c2ccccc12` is higher in inhibition % (higher = more inhibition): -4.43% for the first, -1.45% for the second.

First: COc1ccc(-n2nc(C(=O)NCC(=O)Nc3cc(OC)c(OC)c(OC)c3)c3ccccc3c2=O)cc1OC
Second: COc1ccccc1Nc1nc(-c2sc(NC(=O)c3ccco3)nc2C)cs1
The inhibition % (higher = more inhibition) of the first is lower: 6.02% for the first, 12% for the second.
